Bioassay records deposited in PubChem by several laboratories.
The list is not random: actives were taken first. Their share in the collection is about 2.2%.
PLCg1 inh: PLC-gamma1 (human) inhibition, primary screen. 0.84% of 370,000 active. inhibition, % at 12.2 µM. purified PLC-gamma1, fluorogenic substrate, fluorescence. AID 720700; in the data active means inhibition above about 9.5%
PfM18AAP inh: blocks P. falciparum M18 aspartyl aminopeptidase. 1.2% of 290,000 active. recombinant PfM18AAP, H-Glu-NHMec fluorogenic cleavage. inhibition, % at 7.35 µM;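 active means inhibition above the campaign mean inhibition over all tested compounds plus 3 SD, cut at about 28% in these data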;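 further: 0% = plate median of test compound wells and 100% = 2 mM ZnCl2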
Rce1 inhib: inhibitors of yeast Ras-converting enzyme | yeast membranes, quenched prenylated peptide cleavage fluorescence | calls only | Q03530 | AID 2563 | 0.27% of 290,000 active;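 active means fall in fluorescence gain of 50% or more versus controls, with final raw signal at or below 3038400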;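 further: plate controls were neutral control wells for no effect and wells lacking membranes for full effect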
Target sequence (Q03530 whole entry, looked up): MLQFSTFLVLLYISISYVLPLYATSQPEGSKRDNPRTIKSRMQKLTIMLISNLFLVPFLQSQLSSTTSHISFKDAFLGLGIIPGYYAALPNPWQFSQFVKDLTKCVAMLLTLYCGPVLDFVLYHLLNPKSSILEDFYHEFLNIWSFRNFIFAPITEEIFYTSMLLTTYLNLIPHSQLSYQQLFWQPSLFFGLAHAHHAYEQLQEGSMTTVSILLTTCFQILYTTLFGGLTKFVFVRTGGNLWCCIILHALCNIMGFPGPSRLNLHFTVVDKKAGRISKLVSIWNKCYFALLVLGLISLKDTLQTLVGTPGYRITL
NPR2 activator: GC-B (human) receptor activation | 0.11% of 370,000 active | P20594 | HEK293-GC-B cells, CNP EC30, cGMP TR-FRET; 0% at EC30 CNP, 100% saturating CNP | activation, % at 10 µM | AID 1920062;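 active means activation at 10 µM reaching about 35% in either raw or pattern-adjusted values, limit read from the data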
PLC-beta3 inh: inhibitors of human phospholipase C beta3 | 0.18% of 370,000 active | Q01970 | Purified PLC-beta3, fluorogenic substrate, fluorescence | inhibition, % at 12.2 µM; in the data active means inhibition above about 11%;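 further: 0% = median of compound wells on plate and 100% = full blocker control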
NPR1 activator: GC-A (human) enzyme activation | P16066 | HEK293 GC-A cells, cGMP TR-FRET, EC30 ANP; 0% at EC30 ANP, 100% saturating ANP | activation, % at 10 µM | 0.14% of 370,000 active; in the data active means activation above about 40%
Numbers without * were called inactive.

COC(=O)N/N=C/c1cn(Cc2ccc(Cl)cc2Cl)c2ccccc12 was read as PLCg1 inh -3, PfM18AAP inh -2, Rce1 inhib inactive, NPR2 activator 2, PLC-beta3 inh 0 and NPR1 activator 7.
COC(=O)[C@@]12CCCCC3=C1N(CCC3)C(=O)[C@H]2CC(=O)N1CCSCC1 was read as PLCg1 inh -3, NPR2 activator -1, PLC-beta3 inh -2 and NPR1 activator 2.
`C[N+]1=C(N)NC2=C3CCCCC3n3c(=O)n(-c4ccccc4)c(=O)n3C2C1` (stereo not given) gave PLCg1 inh -1, NPR2 activator 5, PLC-beta3 inh 1 and NPR1 activator 0.
For O=C(Cn1ncc2c3ccccc3n(Cc3ccccc3F)c2c1=O)NCC1CCCO1 (stereo not given) the results were PLCg1 inh -1, PfM18AAP inh -8, Rce1 inhib inactive, NPR2 activator 36*, PLC-beta3 inh -11 and NPR1 activator 31.
Screening Cc1onc(-c2ccccc2Cl)c1C(=O)Nc1ncn[nH]1 returned PLCg1 inh 2, PfM18AAP inh 54*, Rce1 inhib inactive, NPR2 activator 1, PLC-beta3 inh 2 and NPR1 activator 2.
Screening CCOC(=O)c1[nH]c2ccc(OC)cc2c1NC(=O)CN1CCC2(CC1)OCCO2 returned PLCg1 inh inactive, PfM18AAP inh -5, Rce1 inhib active, NPR2 activator 8, PLC-beta3 inh inactive and NPR1 activator 0.
`O=C(CCc1ccccc1)N[C@H]1[C@H](O)CCC[C@]12C(=O)N(Cc1ccccc1)c1ccccc12` gave PLCg1 inh 1, NPR2 activator -15, PLC-beta3 inh -2 and NPR1 activator -11.
`COc1ccc(-n2c(Cc3cccs3)nnc2SCC(=O)Nc2ccc(OCc3ccccc3)cc2)cc1` gave PLCg1 inh 3, NPR2 activator -8, PLC-beta3 inh -5 and NPR1 activator -4.
COc1ccc(-c2cccc(-c3nc4ccc(Cl)cn4c3NC3CCCCC3)c2)cc1 was read as PLCg1 inh -24, NPR2 activator 50*, PLC-beta3 inh -46 and NPR1 activator 43*.
CCNC(=S)N1CCN(Cc2ccccc2)CC1 was read as PLCg1 inh 1, PfM18AAP inh -1, Rce1 inhib inactive, NPR2 activator 3, PLC-beta3 inh 3 and NPR1 activator 4.
For CCCC1CCC2(CC1)CCC2OC(=O)Nc1c(OC)cccc1OC (stereo not given) the results were PLCg1 inh 2, NPR2 activator -1, PLC-beta3 inh -7 and NPR1 activator -10.
For CN(C)C(=O)COC(=O)c1ccccc1Nc1ccc(SC(F)F)cc1 the results were PLCg1 inh -77, PfM18AAP inh 10, Rce1 inhib inactive, NPR2 activator 1, PLC-beta3 inh -73 and NPR1 activator 42*.
`O=C(COc1ccc(Nc2ccccc2)cc1)OCC(=O)N1CCCCC1` gave PLCg1 inh 0, PfM18AAP inh 29*, Rce1 inhib inactive, NPR2 activator -6, PLC-beta3 inh -7 and NPR1 activator 25.
Cc1ccc2c(c1)C(CS(=O)(=O)NCc1ccc(F)cc1)NC2 (stereo not given) was read as PLCg1 inh -11, NPR2 activator 7, PLC-beta3 inh -12 and NPR1 activator 1.
Screening Cc1onc(-c2ccccc2)c1C(N)=O returned PLCg1 inh -1, PfM18AAP inh -2, Rce1 inhib inactive, NPR2 activator 4, PLC-beta3 inh -3 and NPR1 activator 1.
Screening COc1nc(Nc2nc3ccccc3c(=O)[nH]2)nc2ccc(C)cc12 returned PLCg1 inh 14*, PfM18AAP inh -5, Rce1 inhib inactive, NPR2 activator 5, PLC-beta3 inh 7 and NPR1 activator 5.
Screening O=C(COc1ncnc2cc([N+](=O)[O-])ccc12)NC(=O)NC1CCCCC1 returned PLCg1 inh -11, PfM18AAP inh -7, Rce1 inhib active, NPR2 activator -2, PLC-beta3 inh -9 and NPR1 activator 9.
